Results published in PubChem BioAssay (Tox21).
Unmarked numbers belong to inactive results. Results filed as inconclusive are left out. A call without a number means that no potency is given here. Some structures have more than one record in an assay (separate samples or runs), and their calls can disagree. Active and inactive are the calls of the source. Unless noted, calls follow the shape of the full dose curve.

How the values were obtained:
[1] = qHTS assay for small molecules that induce genotoxicity in human embryonic kidney cells expressing luciferase-tagged ATAD5 (AID 651632; active = well fitted curve in the direction sought with a large enough effect in the repeat runs; an effect the other way counts as inactive or inconclusive; also: nearly all actives have a fitted effect of over 15% in size)
Procedure, shortened: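 Luminescent reporter readout, HEK293T ATAD5-luc line: 16 hr drug exposure (37C, 5% CO2) followed by Amplite, 30 min RT.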

[2] = qHTS assay for small molecule agonists of the p53 signaling pathway - cell viability (AID 651633); also: nearly all actives have a fitted effect of over 30% in size; also: potency is read from the fitted curve at half-maximal effect
Procedure, shortened: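 p53RE-bla cells were treated with compound for 16 hours at 37 C. Cytotoxicity was then measured as CellTiter-Glo luminescence after 30 min at room temperature.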

[3] = qHTS assay for small molecules that induce genotoxicity in human embryonic kidney cells expressing luciferase-tagged ATAD5 - cell viability (AID 651634); also: nearly all actives have a fitted effect of over 25% in size; also: potency is read from the fitted curve at half-maximal effect
Procedure, shortened: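 Viability read: CellTiter-Fluor fluorescence, 30 min at 37C. Cells: HEK293T, luciferase-tagged ATAD5. Exposure: 15.5 hr, 37C, 5% CO2, compound or DMSO vehicle.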

[4] = qHTS assay for small molecule disruptors of the mitochondrial membrane potential - cell viability (AID 720634);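 also: human HepG2 liver cancer cells; series mostly up to about 83 µM; nearly all actives have a fitted effect of over 20% in size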
Procedure, shortened: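 HepG2, 1 hr compound, 37 C. ATP luminescence via CellTiter-Glo, 30 min RT, same well as m-MPI.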

[5] = qHTS assay to test for compound auto fluorescence at 590 nm (red) in HepG2 cells (AID 720674; active = well fitted curve in the direction sought with a large enough effect in the repeat runs; an effect the other way counts as inactive or inconclusive)
Procedure, shortened: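 Seeding: 2,000 HepG2 cells/well, MEM/10% FBS, overnight 37 C. Dosing: compound vs DMSO. Incubation: 1 hr, 37 C, 5% CO2. Read: fluorescence 540 ex/590 em, Rose Bengal sodium as red reference.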

[6] = qHTS assay to test for compound auto fluorescence at 460 nm (blue) in HEK293 cells (AID 720678; active = well fitted curve in the direction sought with a large enough effect in the repeat runs; an effect the other way counts as inactive or inconclusive)
Procedure, shortened: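 Blue-channel (Ex/Em 405/460 nm) intensity measured in HEK293 cultures after overnight compound exposure at 37C; signal expressed relative to triamterene. Cells plated 2,000 per well in 10% dialyzed FBS medium and allowed 4-5 hr to attach.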

[7] = qHTS assay to test for compound auto fluorescence at 590 nm (red) in HEK293 cells (AID 720679; active = well fitted curve in the direction sought with a large enough effect in the repeat runs; an effect the other way counts as inactive or inconclusive)
Procedure, shortened: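 Red-channel autofluorescence (Ex/Em 540/590 nm; Rose Bengal sodium reference) was measured after overnight 37C, 5% CO2 exposure of attached HEK293 cells, 2,000 per well in medium with 10% dialyzed FBS.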

[8] = qHTS assay to test for compound auto fluorescence at 535 nm (green) in HEK293 cells (AID 720680; active = well fitted curve in the direction sought with a large enough effect in the repeat runs; an effect the other way counts as inactive or inconclusive)
[9] = qHTS assay to test for compound auto fluorescence at 460 nm (blue) in HEK293 cell free culture (AID 720681; active = well fitted curve in the direction sought with a large enough effect in the repeat runs; an effect the other way counts as inactive or inconclusive)
Procedure, shortened: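 Compounds were added to cell-free DMEM with 10% FBS and fluorescence read directly. The blue channel used 405 nm excitation and 460 nm emission, with triamterene as the reference fluorophore.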

[10] = qHTS assay to test for compound auto fluorescence at 535 nm (green) in HEK293 cell free culture (AID 720682; active = well fitted curve in the direction sought with a large enough effect in the repeat runs; an effect the other way counts as inactive or inconclusive)
Procedure, shortened: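 Steps: dispense DMEM/10% FBS into empty wells; pin in compound or DMSO; measure fluorescence at 485/535 nm. Values are fluorescein equivalents.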

[11] = qHTS assay to test for compound auto fluorescence at 590 nm (red) in HEK293 cell free culture (AID 720683; active = well fitted curve in the direction sought with a large enough effect in the repeat runs; an effect the other way counts as inactive or inconclusive)
Procedure, shortened: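 Cell-free wells of DMEM with 10% FBS received compound, and intrinsic fluorescence was read at excitation/emission 540/590 nm. Values expressed as equivalence to Rose Bengal sodium.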

[12] = qHTS assay to identify small molecule antagonists of the glucocorticoid receptor (GR) signaling pathway - cell viability counter screen (AID 720693; active = well fitted curve in the direction sought with a large enough effect in the repeat runs; an effect the other way counts as inactive or inconclusive; also: nearly all actives have a fitted effect of over 55% in size; also: potency is read from the fitted curve at half-maximal effect)
[13] = qHTS assay for identifying genotoxic compounds that show differential cytotoxicity against isogenic chicken DT40 cell lines with known DNA damage response pathways - Rad54/Ku70 mutant cell line (AID 743015; active = well fitted curve in the direction sought with a large enough effect in the repeat runs; an effect the other way counts as inactive or inconclusive; also: nearly all actives have a fitted effect of over 60% in size; also: potency is read from the fitted curve at half-maximal effect)
[14] = qHTS assay to identify small molecule antagonists of the estrogen receptor alpha (ER-alpha) signaling pathway - cell viability counter screen (AID 743074);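 also: HEK293 cells carrying ER-alpha-UAS-bla reporter stimulated with 17beta-estradiol; nearly all actives have a fitted effect of over 45% in size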; also: potency is read from the fitted curve at half-maximal effect
[15] = biological target: Aromatase (Homo sapiens) (UniProt P11511); assay: qHTS assay to identify aromatase inhibitors (AID 743083; active = well fitted curve in the direction sought with a large enough effect in the repeat runs; an effect the other way counts as inactive or inconclusive; also: series mostly up to about 70 µM; nearly all actives have a fitted effect of over 55% in size)
Aromatase (Homo sapiens), sequence (P11511 whole entry, looked up): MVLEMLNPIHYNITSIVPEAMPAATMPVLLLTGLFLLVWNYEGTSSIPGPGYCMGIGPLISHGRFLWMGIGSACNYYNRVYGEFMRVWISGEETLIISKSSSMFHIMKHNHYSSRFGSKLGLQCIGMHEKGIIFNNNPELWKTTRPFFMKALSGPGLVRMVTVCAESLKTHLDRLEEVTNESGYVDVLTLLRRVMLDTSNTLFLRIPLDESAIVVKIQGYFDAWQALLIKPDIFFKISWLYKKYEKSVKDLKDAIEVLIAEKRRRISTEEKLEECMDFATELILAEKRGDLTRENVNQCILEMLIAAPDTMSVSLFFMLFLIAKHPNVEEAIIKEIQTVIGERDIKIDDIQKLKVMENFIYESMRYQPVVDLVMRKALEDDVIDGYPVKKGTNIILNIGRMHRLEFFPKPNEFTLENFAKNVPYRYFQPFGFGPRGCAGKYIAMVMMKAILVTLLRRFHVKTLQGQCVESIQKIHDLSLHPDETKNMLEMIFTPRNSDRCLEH

[16] = qHTS assay to identify aromatase inhibitors - cell viability counter screen (AID 743084; active = well fitted curve in the direction sought with a large enough effect in the repeat runs; an effect the other way counts as inactive or inconclusive;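 also: cells stimulated with testosterone during compound exposure; nearly all actives have a fitted effect of over 55% in size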)
[17] = biological target: Aryl hydrocarbon receptor (Homo sapiens) (UniProt P35869); assay: qHTS assay to identify small molecule that activate the aryl hydrocarbon receptor (AhR) signaling pathway (AID 743085; active = well fitted curve in the direction sought with a large enough effect in the repeat runs; an effect the other way counts as inactive or inconclusive; also: nearly all actives have a fitted effect of over 15% in size; also: potency is read from the fitted curve at half-maximal effect)
Aryl hydrocarbon receptor (Homo sapiens), sequence (P35869 whole entry, looked up): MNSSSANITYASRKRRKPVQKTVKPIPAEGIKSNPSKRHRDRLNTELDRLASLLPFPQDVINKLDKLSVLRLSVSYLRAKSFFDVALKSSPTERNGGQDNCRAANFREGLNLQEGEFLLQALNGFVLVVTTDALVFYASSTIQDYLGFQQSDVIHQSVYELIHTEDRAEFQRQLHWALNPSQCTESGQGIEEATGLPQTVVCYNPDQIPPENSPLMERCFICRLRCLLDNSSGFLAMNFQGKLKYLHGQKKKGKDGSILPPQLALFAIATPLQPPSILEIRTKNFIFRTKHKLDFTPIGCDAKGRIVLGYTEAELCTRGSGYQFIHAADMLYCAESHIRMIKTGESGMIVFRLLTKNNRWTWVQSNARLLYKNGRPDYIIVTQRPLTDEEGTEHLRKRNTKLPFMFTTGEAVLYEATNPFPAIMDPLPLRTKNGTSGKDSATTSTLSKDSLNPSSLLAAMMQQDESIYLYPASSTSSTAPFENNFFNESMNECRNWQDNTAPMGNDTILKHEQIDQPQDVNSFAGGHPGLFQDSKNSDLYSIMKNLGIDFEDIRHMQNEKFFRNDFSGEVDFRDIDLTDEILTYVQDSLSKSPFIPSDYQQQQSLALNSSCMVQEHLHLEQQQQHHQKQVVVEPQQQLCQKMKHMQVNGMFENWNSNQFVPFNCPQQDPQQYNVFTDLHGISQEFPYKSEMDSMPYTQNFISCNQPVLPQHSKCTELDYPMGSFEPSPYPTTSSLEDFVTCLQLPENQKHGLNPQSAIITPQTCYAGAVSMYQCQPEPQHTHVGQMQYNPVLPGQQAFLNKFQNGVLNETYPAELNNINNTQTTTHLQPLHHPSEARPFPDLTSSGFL
Procedure, shortened: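 Steps: seed HepG2-AhR-luc cells; allow 5 h at 37C; pin-transfer test compound or vehicle; incubate 24 h at 37C; add viability dye (30 min, 37C) and read fluorescence; add luciferase substrate (30 min, RT) and read luminescence.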

[18] = qHTS assay to identify small molecule that activate the aryl hydrocarbon receptor (AhR) signaling pathway - cell viability counter screen (AID 743086; active = well fitted curve in the direction sought with a large enough effect in the repeat runs; an effect the other way counts as inactive or inconclusive; also: nearly all actives have a fitted effect of over 45% in size; also: potency is read from the fitted curve at half-maximal effect)
Procedure, shortened: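 HepG2-AhR-luc (HG2L7.5c1) cells, 4000/well, treated 24 h at 37 C with compound; viability measured as CellTiter-Fluor fluorescence after 30 min in the same wells as the luciferase read.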

[19] = qHTS assay to identify small molecule phospholipidosis (PLD) inducers (AID 1259344; active = well fitted curve in the direction sought with a large enough effect; an effect the other way counts as inactive or inconclusive)
Procedure, shortened: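 HepG2 cells, 900/well, treated with compound plus LipidTOX Red for 24 h at 37 C; amiodarone positive and DMSO negative controls. Fixed with paraformaldehyde/Hoechst, then high-content imaging scored LipidTOX pit count and integrated intensity per well and per cell.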

[20] = biological target: Acetylcholinesterase (Homo sapiens) (UniProt P22303); assay: Acetylcholinesterase (AChE) small molecule antagonists: colormetric cell-based qHTS assay (AID 1347395); also: nearly all actives have a fitted effect of over 30% in size; also: potency is read from the fitted curve at half-maximal effect
Acetylcholinesterase (Homo sapiens), sequence (P22303 whole entry, looked up): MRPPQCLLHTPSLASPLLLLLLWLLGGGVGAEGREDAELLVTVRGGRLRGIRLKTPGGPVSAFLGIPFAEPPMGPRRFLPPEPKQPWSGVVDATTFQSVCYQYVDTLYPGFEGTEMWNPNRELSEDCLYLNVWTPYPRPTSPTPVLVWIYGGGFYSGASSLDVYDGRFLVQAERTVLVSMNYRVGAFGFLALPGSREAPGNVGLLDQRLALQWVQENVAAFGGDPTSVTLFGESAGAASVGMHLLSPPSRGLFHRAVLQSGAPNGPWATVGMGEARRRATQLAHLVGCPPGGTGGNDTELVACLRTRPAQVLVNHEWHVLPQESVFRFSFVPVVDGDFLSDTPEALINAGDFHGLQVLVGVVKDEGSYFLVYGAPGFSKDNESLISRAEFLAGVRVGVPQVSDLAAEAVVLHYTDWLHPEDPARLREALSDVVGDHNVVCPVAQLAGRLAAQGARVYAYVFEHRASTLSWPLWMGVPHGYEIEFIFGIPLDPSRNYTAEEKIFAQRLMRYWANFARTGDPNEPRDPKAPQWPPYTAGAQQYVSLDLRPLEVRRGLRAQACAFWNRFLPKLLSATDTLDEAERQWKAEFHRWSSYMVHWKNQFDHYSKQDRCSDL
Procedure, shortened: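 Endogenous AChE of human neuroblastoma SH-SY5Y cells was measured with an Ellman-type DTNB/acetylthiocholine mix. Compound pretreatment lasted 30 min at 37 C; substrate reaction ran 90 min at 37 C.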

## C[C@]12CC[C@H]3[C@@H](CCC4=CC(=O)CC[C@@]43C)[C@@H]1CC[C@H]2O
[1]
  Potency: inactive
[2]
  Potency: inactive
[3]
  Potency: inactive
[4]
  Potency: inactive
[5]
  outcome: inactive
[6]
  Potency: inactive
[7]
  outcome: inactive
[8]
  Potency: inactive
[9]
  Potency: inactive
[10]
  Potency: inactive
[11]
  outcome: inactive
[12]
  Potency: inactive
[13]
  Potency: 29.8 µM (active)
[14]
  Potency: inactive
[15]
  Potency: inactive
[16]
  Potency: inactive
[17]
  Potency: inactive
[18]
  Potency: inactive

## O.O.O.O=C([O-])C(O)C(O)C(=O)[O-].O=C([O-])C(O)C(O)C(=O)[O-].[K+].[K+].[Sb].[Sb] (configuration not stated)
[1]
  Potency: inactive
[4]
  Potency: inactive
[5]
  outcome: inactive
[6]
  Potency: inactive
[7]
  outcome: inactive
[8]
  Potency: inactive
[9]
  Potency: inactive
[10]
  Potency: inactive
[11]
  outcome: inactive
[12]
  Potency: inactive
[13]
  Potency: 11.9 µM (active)
[14]
  Potency: inactive
[16]
  Potency: inactive
[17]
  Potency: inactive
[18]
  Potency: inactive
[19]
  Potency: inactive

## COC(=O)[C@]12CCC(C)(C)C[C@H]1[C@H]1C(=O)C=C3[C@@]4(C)C=C(C#N)C(=O)C(C)(C)[C@@H]4CC[C@@]3(C)[C@]1(C)CC2
[2]
  Potency: 1.33 µM (active)
[3]
  Potency: 2.98 µM (active)
[4]
  Potency: inactive
[5]
  outcome: inactive
[6]
  Potency: inactive
[7]
  outcome: inactive
[8]
  Potency: inactive
[9]
  Potency: inactive
[10]
  Potency: inactive
[11]
  outcome: inactive
[12]
  Potency: 1.07 µM (active)
[14]
  Potency: 3.38 µM (active)
[17]
  Potency: inactive
[18]
  Potency: 3.76 µM (active)
[19]
  Potency: inactive

## O=P1(N(CCCl)CCCl)NC(OO)CCO1 (configuration not stated)
[1]
  Potency: inactive
[2]
  Potency: inactive
[3]
  Potency: inactive
[4]
  Potency: inactive
[5]
  outcome: inactive
[6]
  Potency: inactive
[7]
  outcome: inactive
[8]
  Potency: inactive
[9]
  Potency: inactive
[10]
  Potency: inactive
[11]
  outcome: inactive
[13]
  Potency: inactive
[14]
  Potency: inactive
[15]
  Potency: inactive
[16]
  Potency: inactive
[18]
  Potency: inactive
[19]
  Potency: inactive

## CC(=O)OC(C)=O
[17]
  Potency: inactive
[20]
  Potency: inactive

## c1coc(CNc2ncnc3nc[nH]c23)c1
[20]
  Potency: inactive

## Cc1ccc(S(=O)(=O)NC2CCCCC2)cc1
[20]
  Potency: inactive

## Oc1cccc(-c2c3nc(c(-c4cccc(O)c4)c4ccc([nH]4)c(-c4cccc(O)c4)c4nc(c(-c5cccc(O)c5)c5ccc2[nH]5)CC4)C=C3)c1
[20]
  Potency: inactive

## COC(=O)C1=C(C)NC(C)=C(C(=O)OC)C1c1ccccc1[N+](=O)[O-]
[20]
  Potency: inactive

## CC(=O)SC[C@@H](C)C(=O)N1CCC[C@H]1C(=O)N[C@@H](Cc1ccccc1)C(=O)O
[20]
  Potency: inactive

## C=CC(=O)OCC(CO)(COCC(COC(=O)C=C)(COC(=O)C=C)COC(=O)C=C)COC(=O)C=C
[20]
  Potency: inactive

## COc1ccc(-c2nc3ccc(C4=NNC(=O)CC4C)cc3[nH]2)cc1 (configuration not stated)
[20]
  Potency: inactive

## Nc1cc(Cl)c([N+](=O)[O-])cc1O
[20]
  Potency: inactive

## COC(=O)C1=C(C)NC(C)=C(C(=O)OCCN(C)Cc2ccccc2)C1c1cccc([N+](=O)[O-])c1 (configuration not stated)
[20]
  Potency: inactive

## CC1(C)[C@H](C(=O)O)N2C(=O)C[C@H]2S1(=O)=O
[20]
  Potency: inactive

## NCCNCCNCCNCCN
[20]
  Potency: 79.3 µM (active)
  activity, negative = inhibition: 4.34% [at 10.5 µM]

## C=C(C)C(=O)OCCOCCOCCOCCOC(=O)C(=C)C
[20]
  Potency: inactive

## C=C1C(CCl)(CCl)C2(Cl)C(Cl)C(Cl)C1(Cl)C2(Cl)Cl (configuration not stated)
[20]
  Potency: inactive

## Cc1cc(Br)ccc1NC(=O)CCl
[20]
  Potency: inactive

## Cc1ccc(N=Nc2c(O)c(C(=O)O)cc3ccccc23)c(S(=O)(=O)O)c1
[20]
  Potency: inactive

## Cc1cc(CCCOc2c(C)cc(-c3noc(C(F)(F)F)n3)cc2C)on1
[20]
  Potency: inactive

## O=c1[nH]c(=O)n([C@H]2C[C@H](O)[C@@H](CO)O2)cc1Br
[20]
  Potency: inactive

## CC(C)(C)NC(=O)[C@@H]1C[C@@H]2CCCC[C@@H]2CN1C[C@@H](O)[C@H](Cc1ccccc1)NC(=O)[C@H](CC(N)=O)NC(=O)c1ccc2ccccc2n1
[20]
  Potency: inactive

## CN(C)CCCN1c2ccccc2Sc2ccc(C(F)(F)F)cc21
[20]
  Potency: inactive

## Cc1cccc(C)c1O
[20]
  Potency: inactive

## O=C1CN(/N=C/c2ccc([N+](=O)[O-])o2)C(=O)N1
[20]
  Potency: inactive

## CCn1nc(C(=O)O)c(=O)c2cc3c(cc21)OCO3
[20]
  Potency: inactive

## CN(C)C(=O)C1(N2CCCCC2)CCN(CC[C@@]2(c3ccc(Cl)c(Cl)c3)CN(C(=O)c3ccccc3)CCO2)CC1
[20]
  Potency: 33.2 µM (active)

## F/C(COc1ccc2c(c1)[nH]c1ccccc12)=C1/CN2CCC1CC2
[1]
  Potency: inactive
[2]
  Potency: inactive
[3]
  Potency: inactive
[4]
  Potency: inactive
[5]
  outcome: inactive
[6]
  Potency: inactive
[7]
  outcome: inactive
[8]
  Potency: inactive
[9]
  Potency: inactive
[10]
  Potency: inactive
[11]
  outcome: inactive
[12]
  Potency: inactive
[13]
  Potency: 7.5 µM (active)
[17]
  Potency: 10.6 µM (active)
[18]
  Potency: 21.1 µM (active)

## CCOC(=O)C1=C[C@]2(CC)CCCN3CCc4c(n1c1ccccc41)[C@@H]32
[20]
  Potency: inactive

## CC(C)(C)c1cc(O)c(C(C)(C)C)cc1O
[20]
  Potency: inactive

## CC(C)(C)c1ccc(C(O)CCCN2CCC(C(O)(c3ccccc3)c3ccccc3)CC2)cc1 (configuration not stated)
[20]
  Potency: inactive

## Nc1ccc(C(=O)N2CC3CC(CN(Cc4ccccc4)C3)C2)cc1
[20]
  Potency: inactive

## CC(=O)c1ccc(OCC(=O)N2CCCCC2)cc1
[20]
  Potency: inactive

## Cc1c(C)c2c(c(C)c1O)CC[C@@](C)(CCC[C@H](C)CCC[C@H](C)CCCC(C)C)O2
[20]
  Potency: inactive

## Clc1nc2ccccc2s1
[20]
  Potency: inactive

## COc1ccc(CCN(C)CCCC(C#N)(c2ccc(OC)c(OC)c2)C(C)C)cc1OC (configuration not stated)
[20]
  Potency: inactive

## CC1(C)[C@H]2CC[C@]1(C)C(=O)C2
[20]
  Potency: inactive

## COc1cc(Cc2cnc(N)nc2N)cc(OC)c1OC
[20]
  Potency: inactive

## N#[N+]c1ccc2c(S(=O)(=O)[O-])cccc2c1O
[20]
  Potency: inactive

## CCC(=O)Nc1cccc(N)c1
[20]
  Potency: inactive

## CC(C)N=C=NC(C)C
[20]
  Potency: inactive

## Cc1cccc(Oc2ccccc2)c1
[20]
  Potency: inactive

## CN1CCN(C2=Nc3cc(Cl)ccc3Nc3ccccc32)CC1
[20]
  Potency: inactive
